# Source: PubChem BioAssay
# TexasRed fluor – Total Fluorescence Counterscreen for Inhibitors of the Interaction of Thyroid Hormone Receptor and Steroid Receptor Coregulator 2; TRb/SRC2 Texas Red total fluorescence interference; Potency, µM (highest dose often 106 µM), for the others: at the highest dose fluorescence change, negative = quenching; 280,000 tested, 0.29% active; active = well fitted curve in either direction with a large enough effect; inconclusive = small, poorly fitted or top-dose-only effect; also: potency is read from the fitted curve at half-maximal effect; % is scaled to controls: 0 for no effect and ±100 for the full control effect
#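 Human TRβ ligand-binding domain (0.6 uM) and Texas Red SRC2 peptide (20 nM) in Tris buffer with 1 uM T3 and 5% DMSO were incubated with pinned compound for 5 hr at ambient temperature. Total fluorescence was computed as S + 2P (555/632 nm).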
# HttQ103 aggreg – qHTS Multiplex Assay to Identify Dual Action Probes in a Cell Model of Huntington: Aggregate Formation (GFP); 220,000 tested, 1.1% active; PC12 HttQ103-GFP aggregates, Acumen cytometry, 40 h; Potency, µM (highest dose often 46.1 µM), for the others: at the top dose activity change, negative = inhibition, hits mostly inhibitors; also: potency is read from the fitted curve at half-maximal effect; % is scaled to controls: 0 for no effect and ±100 for the full control effect; nearly all actives have a fitted effect of over 60% in size
#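 PC12/HTTQ103-GFP, ecdysone-inducible; teb 100 nM; cpd qHTS titration; GFP aggregates read on laser cytometer, Ex 488/Em 500-530 nm.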
# TRb-SRC2 inh – qHTS for Inhibitors of the Interaction of Thyroid Hormone Receptor and Steroid Receptor Coregulator 2; Thyroid hormone receptor beta (Homo sapiens), P10828; Potency, µM (series often up to 106 µM), for inactives: top-dose activity change, negative = inhibition, actives largely listed as inhibitors; AID 1469, 2008; TRbeta-SRC2 peptide binding, fluorescence polarization; receptor liganded with 1 µM T3; 280,000 tested, 0.065% active;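 also: potency is read from the fitted curve at half-maximal effect; plate controls were bound peptide for no effect and peptide without receptor for full effect; nearly all actives have a fitted effect of over 50% in size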
# Target sequence (P10828 whole entry, looked up): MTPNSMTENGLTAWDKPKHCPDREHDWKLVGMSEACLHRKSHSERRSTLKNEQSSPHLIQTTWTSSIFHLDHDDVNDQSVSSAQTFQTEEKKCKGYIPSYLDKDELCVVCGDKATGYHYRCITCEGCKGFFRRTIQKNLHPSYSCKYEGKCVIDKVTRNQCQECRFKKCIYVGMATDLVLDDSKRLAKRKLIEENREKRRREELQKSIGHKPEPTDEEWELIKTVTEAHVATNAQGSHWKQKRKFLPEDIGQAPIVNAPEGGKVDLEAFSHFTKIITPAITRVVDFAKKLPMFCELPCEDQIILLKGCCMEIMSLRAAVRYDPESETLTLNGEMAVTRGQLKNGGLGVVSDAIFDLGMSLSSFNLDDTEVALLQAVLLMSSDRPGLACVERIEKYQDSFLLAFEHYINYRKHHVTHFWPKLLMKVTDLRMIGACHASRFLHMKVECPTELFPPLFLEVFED
#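 Read-out is fluorescence polarization (555 nm excitation, 632 nm emission) of a Texas Red SRC2 coactivator peptide; loss of signal reflects blocked binding to human TRb ligand-binding domain in the presence of 1 uM T3.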
# HTT ATP protect – qHTS Multiplex Assay to Identify Dual Action Probes in a Cell Model of Huntington: Cytoprotection (ATP); PC12 HTT-Q103 induced, cytoprotection, ATP luminescence, 40 h; Potency, µM (series often up to 56.4 µM), inactives show cytoprotection (ATP increase), hits mostly activators; 230,000 tested, 0.14% active; AID 1471, 2008; also: potency is read from the fitted curve at half-maximal effect; % of control where 0% means no effect; nearly all actives have a fitted effect of over 45% in size
#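 Rat PC12, Q103 Htt exon1-GFP fusion, ecdysone promoter; tebufenozide inducer 100 nM final; compound titration; qHTS, 1500 cells/well; ATPlite luminescent read.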
# Coupling enz – qHTS Assay for Inhibitors of Fructose-1,6-bisphosphate Aldolase from Giardia Lamblia: Coupling assay counterscreen; coupling enzyme system counterscreen, AmpLite Red fluorescence; activity change, negative = inhibition, % at 58.2 µM, hits read low; 290,000 tested, 0.67% active; AID 2472, 2010; in the data active = activity change below about -30%; also: % is scaled to controls: 0 for no effect and ±100 for the full control effect
#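 Compounds tested against the coupling enzymes alone at 57.5 uM final; readout was AmpLite Red fluorescence (525/598 nm) after 20 min at RT.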
# KDM4E inh – qHTS Assay for Inhibitors of Human Jumonji Domain Containing 2E (JMJD2E). Lysine-specific demethylase 4E (Homo sapiens), B2RXH2. JMJD2E catalytic domain, FDH-coupled NADH fluorescence (FDH is formaldehyde dehydrogenase). Potency, µM (titrated, usually from 57.1 µM), for the others: at the highest dose activity change, negative = inhibition, hits mostly inhibitors. 230,000 tested, 1.6% active; active = well fitted inhibition curve with a large enough effect, not every such curve was filed as active; inconclusive = small, poorly fitted or top-dose-only effect, or another doubt; inactive = no such curve, though single readings can be large or run the other way;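 also: potency is read from the fitted curve at half-maximal effect; 0% = wells with enzyme and -100% = buffer wells without enzyme; nearly all actives have a fitted effect of over 50% in size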
# Starred values were filed as active, the others as inactive; ? = inconclusive; . = not tested or not shown; [ ] = remark or other dose. Compounds with a hit are over-represented: about 2% of the library has one in this group of screens. Unless noted, calls follow the shape of the dose curve; as a rule, active = well fitted curve in the direction sought with a large enough effect; inconclusive = small, poorly fitted or top-dose-only effect, or another doubt; inactive = no such curve, though single readings can be large; an effect the other way counts as inactive or inconclusive.
SMILES,TexasRed fluor,HttQ103 aggreg,TRb-SRC2 inh,HTT ATP protect,Coupling enz,KDM4E inh
CN1C(=O)CC(Nc2cccc3cccc(N)c23)C1=O (centres undefined),?,?,?,-26%,-41*,?
Cn1ncc(Cl)c1C(=O)N/N=C/c1cccc(OC2CSC2)c1,1%,-10%,-2%,.,-40*,-8%
Cc1nnc2n1N=CC=C(C(C)(C)C)S2,-2%,3%,-1%,-17%,0,6%
CCOc1ccccc1-c1nnc2n1N=C(c1cc(OC)ccc1OC)CS2,0%,.,-5%,.,-4,.
Cc1ccc(N2CC(c3nnc(Cc4ccc(F)cc4Cl)o3)CC2=O)cc1 (centres undefined),0%,.,-6%,.,.,.
COc1ccc(-c2cccc(C3CC=CC4C3C(=O)N(Cc3ccccc3)C4c3ccc(C(F)(F)F)cc3)c2)cc1 (centres undefined),-2%,1µM*,6%,-45%[10 µM],1,-13%
COc1ccc(C(=O)c2ccc(Cl)cc2)c2ccccc12,1%,-25%,-6%,-4%[10 µM],-2,2%
O=c1c(/C=N/OCc2ccc(Cl)cc2Cl)c[nH]n1-c1cccc(Cl)n1,-3%,10µM*,-5%,-101%,8,?
Cc1c(CCOC(=O)CC23CC4CC(CC(C4)C2)C3)sc[n+]1Cc1ccccc1,-4%,11µM*,4%,-60%,.,5%
O=C(N/N=C/c1c(O)ccc2ccccc12)c1[nH]ncc1Br,-13%,1.1µM*,14%,-83%[10 µM],-6,32µM*
O=C(O)C[C@H](Nc1ccccc1)C(=O)O,.,.,.,12%[10 µM],.,.
Oc1cccc(C=NCc2ccccc2)c1O,-4%,-1%,?,-16%,-37*,13µM*
Cc1cccc(-n2ncc3c(N4CCCC(C)C4)ncnc32)c1 (centres undefined),-3%,.,-1%,.,.,.
O=C(Nc1sc2c(c1C(=O)O)CCCCC2)c1ccccc1,2%,10%[9.22 µM],5%,-39%[10 µM],-38*,3%
O=C1N=C(N2CCN(c3ccccc3)CC2)S/C1=C\c1ccco1,-14%,14%,4%,-44%,-24,-27%
CCOc1ccc(-c2cn3c(n2)sc2cc(C(=O)NC4CCCc5ccccc54)ccc23)cc1 (centres undefined),4%,.,-4%,.,.,.
Cc1nc2ccc(NC(=O)N(C(C)C)C(C)C)cc2s1,1%,3%,-9%,-15%,6,-29%
CC1CN(Cc2c(O)ccc3c2oc(=O)c2ccccc23)CC(C)O1 (centres undefined),-3%,9%[9.22 µM],4%,8%[10 µM],-6,28µM*
Oc1c(Cl)cc(Cl)cc1/C=N/NC(=S)NC1CC2C=CC1C2 (centres undefined),-8%,-6%[9.22 µM],0%,5%[10 µM],6,?
O=[N+]([O-])c1cc(/C=N\Nc2nccs2)ccc1O,25µM*[quencher],-20%,?,-36%,0,?
c1coc(-c2nc3ccccc3nc2-c2ccco2)c1,-29%,11%,4%,-47%,-38*,?
Cc1cccc(OCC(=O)NCC(=O)N/N=C/c2ccc(O)cc2O)c1,-1%,8%[9.22 µM],4%,22%[10 µM],1,3.2µM*
COc1cccc(C(c2sc3nc(-c4ccco4)nn3c2O)N2CCN(c3ccccc3F)CC2)c1 (centres undefined),0%,.,1%,.,.,.
Cc1ccc2c(c1)N(CC(=O)NCc1cccc(Cl)c1)C(=O)c1cccnc1O2,-3%,.,-1%,.,.,.
Cc1cccc2nc(-c3cccc(NS(=O)(=O)c4ccccc4)c3)cn12,-4%,.,0%,.,.,.
